Laboratory results as given in PubChem BioAssay AID652067 (The Scripps Research Institute Molecular Screening Center, 2013).
About 5,400 (1.5%) of roughly 370,000 compounds were called active.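 How the source made its calls: active means activation above the mean of all tested compounds plus 3 SD (cut at about 5.5% in these data); inactive means the rest.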 This excerpt belongs to a sample that is enriched for actives.

Tested on: DAF-12 nuclear receptor (Haemonchus contortus)
Assay: hcDAF-12 driven luciferase reporter activation – cell-based, luminescence, HEK293, lit1-tk-luc reporter, primary screen (AID 652067);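 further: 100% = response to 3 µM Δ7-dafachronic acid high control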
Settings: HEK293 hcDAF-12 lit1-tk-luc reporter, at 6.8 µM, stronger effect = higher value, 0% DMSO, 100% Δ7-dafachronic acid

activation, inactive:
CN1C(=O)C(Br)(Br)CC1c1cccnc1 (configuration not stated) 0.36%, C=CCN1C(=O)[C@@H](CC(=O)NCC2CCCCC2)[C@]2(C(=O)OC)CCCCC=C12 -1.65%, Cc1cnc(NC(=O)Cn2cnc3c2c(=O)n(C)c(=O)n3C)s1 -1.32%, O=C(Nc1ccccc1F)c1ccccc1-c1ccccc1 -2.35%, COC(=O)CNC(=O)c1ccc2c(c1)S(=O)(=O)c1ccccc1C2=O -0.44%, COC(=O)C1CN(CCc2ccccc2)CCS(=O)(=O)N1Cc1cccc(Cl)c1 (configuration not stated) -1.52%, COc1ccc(C=C(C#N)C#N)c(CSc2ccccn2)c1 -0.83%, Cc1ccccc1NC(=O)N1CCCC1C(=O)NCc1ccccc1 (configuration not stated) 0.56%, Cn1cccc1C(=O)N1CCc2ccccc2C1 0.07%, Cc1ccc(O)c(NC(=O)c2cc(-c3ccco3)on2)c1 0.32%, C[C@H](O)[C@@H]1CN2CCc3ccc(-c4ccc5c(c4)OCO5)cc3[C@@H]2C[C@@H]1N(C)C(=O)C1CCCCC1 -0.66%, COC(=O)C1=C(C)NC(=S)NC1c1ccc(OC)cc1 (configuration not stated) -0.46%, CC1(C)N=C(N)NC(Nc2ccc(Cl)cc2)=N1 0.62%, Cc1cc(C(F)(F)F)c(C#N)c(SCC(=O)NC2CC2)n1 -2.02%, Clc1ccc(-n2c(COc3ccccc3)nnc2SCc2nc3ccccc3[nH]2)cc1 -0.51%, CC(C)C(C#CC1CC1)N(Cc1ccc2c(c1)OCO2)C(N)=NC(=O)/C=C/c1cccc(C(F)(F)F)c1 (configuration not stated) 0.1%, C=CCN=C1NC(c2ccccc2)C(C(=O)OC)=C(C)N1Cc1ccc(C(F)(F)F)cc1 (configuration not stated) 0.87%, Nc1cc(=O)c2[nH]cnc2[nH]1 -0.07%, CCS(=O)(=O)N1Cc2ccccc2CC1C(=O)Nc1ccc(OC)cc1OC (configuration not stated) -0.97%, CCN(CC)C(=O)CC[C@@H]1CC[C@]2(CCCN(S(=O)(=O)C3CCCCC3)C2)O1 -3.16%, COc1ccccc1NC(=O)c1cc(Cl)nnc1Cl 1.71%, CC(OC(=O)CNC(=O)c1ccco1)C(=O)Nc1ccc(Cl)cn1 (configuration not stated) -2.11%, Cc1ccc(C(=O)C2CCN(CC(=O)NCCC(C)C)CC2)cc1 -1.66%, C=CCN1[C@@H](Cc2ccccc2)COc2cccc(N3CCSCC3)c2S1(=O)=O -1.72%, C/C(=N\OC(=O)c1ccccc1)c1c(C)nc2cc(C)ccn12 -1.05%, O=S(=O)(c1cccs1)N1CCCc2nc(-c3ccc(Br)cc3)ccc21 -0.17%, Cc1c(C)n2c(SCC(=O)NC3CCCC3)nnc2[nH]c1=O -0.71%, N#Cc1cccc(C(=O)NCC2CCN(C(=O)C(=O)c3cc4ccccc4o3)CC2)c1 -1.58%, Cc1ccnc(N2C(=O)c3ccc([N+](=O)[O-])cc3C2=O)c1 -1.07%, COC(=O)C1[C@H]2SC(C)(C)C(C(=O)OC)N2C(=O)N1Cc1nc2ccccc2s1 (some centres not stated) 0.45%, CCOC(=O)/C=C/CN(C(=O)OC(C)(C)C)S(=O)(=O)N1CC=CC1 -0.7%, Cc1ccc(N2C(=O)C(NC(=O)c3c(F)cccc3F)(C(F)(F)F)C3=C2CC(C)(C)CC3=O)cc1 (configuration not stated) -1.79%, CN1C[C@]2(C=C3CCCCC3n3c(=O)n(-c4ccccc4)c(=O)n32)N=C1NC(=O)c1ccccc1 (some centres not stated) -1.23%, COC(=O)C1=C(C)N(Cc2ccc(F)cc2)C(=S)NC1c1cccc(Cl)c1 (configuration not stated) -0.58%, O=C(Cc1ccc(Cl)cc1)NC(=S)Nc1ccccc1O -0.62%, Cc1ccc(NC(=O)CN2CCc3ccccc3C2)cc1C -0.52%, CCCCOCCCNC(=O)C[C@H]1C[C@@]2(C(=O)OC)C(=C[C@H](COCc3ccccc3)O[C@@H]2C)N(Cc2cccc3ccccc23)C1=O -1.88%, COC1=NC2=NCCN2C(OC)=N1 0.26%, CCN(CC)CC(=O)Nc1sc2c(c1C(=O)c1ccccc1C)CCC2 -0.3%, Cc1cc(NCCc2c[nH]c3ccccc23)ccc1Oc1cccnc1 -1.55%, COC(=O)Cc1nnn2c1[C@H](C)[C@H](c1ccccc1Br)OCC2 -1.44%, Cc1ccc(C)c(NC(=O)CCS(=O)(=O)c2ccccc2)c1 -3.65%, CC(C)C(=O)Nc1c(C(=O)c2ccc(F)cc2)oc2ccccc12 -1.93%, CSc1ncccc1C(=O)OCC(=O)N1CCOCC1 -1.11%, CC(C)(C)C(=O)Nc1ccc(C(=O)N/N=C/c2ccccc2OC(=O)c2ccc(Cl)cc2Cl)cc1 -1.06%, CCCCCCCCN1C(=O)[C@@H](CC(=O)NCc2ccc(C)o2)C[C@@]2(C(=O)OC)C1=C[C@H](C(C)(C)C)O[C@@H]2C 0.67%, N#Cc1c(NC(=O)c2ccc(N3CCOCC3)c([N+](=O)[O-])c2)sc2c1CCCC2 -0.5%, CCCCNC(=O)C[C@H]1C(=O)N(Cc2ccc(OC)cc2)C2=CCCC[C@@]21C(=O)OCC -4.06%, O=C1Nc2ccccc2OC1CC(=O)N1CCCCCCC1 (configuration not stated) 1.16%, O=S1(=O)c2c(NCc3ccco3)cccc2Oc2ccccc2CN1Cc1cn(Cc2cccc(C(F)(F)F)c2)nn1 -2.46%, O=S1(=O)c2ccc(Br)cc2OC[C@H](Cc2ccccc2)N1Cc1cn(Cc2ccccc2)nn1 -0.79%, Cc1ccc(SCCC(=O)NC(C(C)C)C(C)C)cc1 -0.97%, Cc1ccc(C)c(C(C)NC(=O)C2CCCO2)c1 (configuration not stated) -1.93%, COC(=O)[C@]12C[C@H](CC(=O)NCc3ccc(C)o3)C(=O)N(CCC3=CCCCC3)C1=C[C@H](C(C)(C)C)O[C@@H]2C 0.28%, CN(C(=O)Cn1nnc(-c2ccc(F)cc2)n1)C1CCS(=O)(=O)C1 (configuration not stated) 0.43%, Cc1ccc(CN2CCN(Cc3ccccc3-c3ccco3)CC2CCO)o1 (configuration not stated) -0.79%, COc1ccccc1C(=O)NC(=O)COC(=O)C1CC1 0.43%, CCOC(=O)N1CCN(C(=O)C[C@H]2C[C@@]3(C(=O)OC)C(=C[C@H](C4CCCC4)O[C@@H]3C)N(Cc3ccccc3)C2=O)CC1 -0.64%, COc1ccccc1C1=Nc2cccc3cccc(c23)N1 -1.59%, Nc1ncnc2c1ncn2[C@@H]1O[C@H](C(=O)N[C@@H](CCc2ccccc2)C(=O)NCC(=O)N2CCOCC2)[C@@H](O)[C@H]1O -0.25%, CC(=O)c1cc(-c2ccc3ccccc3c2)c(=O)n2c1CCC2 -0.26%, CC(CNC(=O)c1ccc(Br)o1)NC(=O)c1ccc(Br)o1 (configuration not stated) -0.92%, Cc1ccnc(NC(=O)C(C)N2C(=O)c3ccccc3C2=O)c1 (configuration not stated) -0.09%, Cc1ccc(C(=O)N(Cc2ccccn2)CC2CCCO2)cc1 (configuration not stated) -1.39%, Cc1cc(O)cc(O)c1C(=O)Cc1cnn(-c2ccccc2)c1 -1.81%, Cc1cc(OC(=O)c2ccccc2Cl)ccc1N1C(=O)CCC1=O -1.68%, Nc1nc2c(ncn2[C@@H]2O[C@H](C(=O)N[C@H](Cc3ccccc3)C(=O)NCC3CCCCC3)[C@@H](O)[C@H]2O)c(=O)[nH]1 1.38%, CC[C@H](C)[C@H]1CNC(=O)C(=O)N1CC1CCN(CCc2ccc(OC)c(OC)c2)CC1 -1.29%, COC(=O)C1CN(CC(C)C)CCS(=O)(=O)N1Cc1ccc(C)cc1 (configuration not stated) -1.58%, O=C(NC(Cc1ccccc1)C(=O)O)/C(=C\c1ccccc1)NC(=O)c1ccco1 (configuration not stated) -0.54%

activation, active:
Cc1ccccc1Nc1nc(N)nc(CSc2ccccc2)n1 6.93%, CC(=O)n1c(C=Nc2ccccc2)c(O)c2ccccc21 7.8%, COc1ccc2nc(SCc3ccccc3)nc(C)c2c1 7.19%, Cc1ccc(NC(=O)c2cc([N+](=O)[O-])ccc2Cl)c(O)c1 6.38%, CCN(CC)CCn1c(/N=C/c2cc(Br)ccc2O)nc2ccccc21 6.13%, O=C(NNC(=O)c1ccccc1O)c1ccccc1O 5.92%, O=c1c2c(nc3n1CCCCC3)sc1c(O)cccc12 5.87%, CC(C)c1ccc(Nc2nnc(SCC(=O)c3nnc(-c4ccccc4)o3)s2)cc1 6.6%, COc1cccc(-n2c(=S)[nH]c3c(oc4ccccc43)c2=O)c1 5.86%, Cc1ccc(C)c(NC(=O)C(OC(=O)c2ccc(C)s2)c2ccccc2)c1 (configuration not stated) 5.84%, CC(C)c1ccc(C=NNc2ccc([N+](=O)[O-])cn2)cc1 9.24%, NC(=O)Nc1ccccc1C(=O)NCCc1ccccc1 8.5%, CCOC(=O)c1cn[nH]c1NC(=S)Nc1ccccc1 7.58%, O=C(CSC(=S)N1CCOCC1)c1ccccc1 6.9%, CC(=O)Nc1cccc(C(=O)OCC(=O)c2ccc3c(c2)OCO3)c1 8.29%, Cc1ccnc(Nc2nc3ccccc3s2)n1 9.2%, CCCOc1ccc(C(=O)NCCc2ccccc2)cc1 7.01%
